Compound activity (PubChem)
This is a sample that favours compounds with a hit; in the whole collection about 2.8% have one here.
PMP22 txn = modulators of PMP22 gene transcription in S16 Schwann cells. 43,000 compounds, 2% hits. Potency, µM (highest dose often 57.5 µM), for inactives: at the highest dose activity change, negative = inhibition, most hits filed as inhibitors. AID 1508649. S16 Pmp22-F2sN Schwann cells, FLuc/NLuc coincidence luminescence, 24 h; active = clear falling dose curves in both reporters; inconclusive = both reporters move, but less clearly or upward; inactive = either reporter flat; the % is the NLuc reporter signal; note: potency is the fitted concentration of half-maximal effect; % is set by controls: 0 for no effect and ±100 for the full control effect
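Rat S16 Pmp22-F2sN cells, 500-1,000/well in phenol red-free DMEM + 10% FBS, compound-treated 24 h (37C, 5% CO2). Luminescence: FLuc read, Stop&Glo added, NLuc read.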
pS6 MEF inh = inhibitors of mTORC1 signaling in Tsc2-/- p53-/- MEF cells | Tsc2-/- p53-/- MEF, phospho-rpS6 immunofluorescence/PI, 24 h | Potency, µM (titrated, usually from 38.3 µM), for the others: at the highest dose activity change, negative = inhibition, actives largely listed as inhibitors | 44,000 compounds, 0.78% hits;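 note: potency is the fitted concentration of half-maximal effect; plate controls were DMSO for no effect and rapamycin for full effect; nearly all actives have a fitted effect of over 50% in size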
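Tsc2-/-, p53-/- mouse embryonic fibroblasts (empty-vector line) exposed to compound 24 hrs at 37 C, fixed, immunostained for phospho-rpS6 and counterstained with propidium iodide. Acumen laser scanning gives % positive cells from Alexa 488/PI ratio, thresholded using 7.5 nM rapamycin; PI count gives viability.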
S16 viability = S16 Schwann cell cytotoxicity; S16 Pmp22-F2sN Schwann cells viability, CellTiter-Glo, 24 h; Potency, µM (series often up to 57.5 µM), inactives show at the highest dose activity change, negative = cytotoxicity, actives largely listed as cytotoxic; 43,000 compounds, 0.48% hits; note: potency is the fitted concentration of half-maximal effect; % is set by controls: 0 for no effect and ±100 for the full control effect; nearly all actives have a fitted effect of over 65% in size
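Viability was measured by CellTiter-Glo luminescence (15 min, room temperature). This followed 24 h at 37 °C of compound exposure (23 nL pin transfer) in S16 Pmp22-F2sN Schwann cells, 500-1,000 per well.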
GALC G270D up = enhancers of human galactocerebrosidase G270D mutant activity in cells | P54803 | 145M-Twi-hGALC-G270D cells (Twitcher mouse brain line with human GALC G270D), HMU-beta-Gal fluorescence, 48 h | Potency, µM (highest dose often 57.5 µM), usual class: activators | 45,000 compounds, 0.1% hits | AID 1159614; note: potency is the fitted concentration of half-maximal effect; 0% is about no effect; nearly all actives have a fitted effect of over 65% in size
Target sequence (P54803 whole entry G286D): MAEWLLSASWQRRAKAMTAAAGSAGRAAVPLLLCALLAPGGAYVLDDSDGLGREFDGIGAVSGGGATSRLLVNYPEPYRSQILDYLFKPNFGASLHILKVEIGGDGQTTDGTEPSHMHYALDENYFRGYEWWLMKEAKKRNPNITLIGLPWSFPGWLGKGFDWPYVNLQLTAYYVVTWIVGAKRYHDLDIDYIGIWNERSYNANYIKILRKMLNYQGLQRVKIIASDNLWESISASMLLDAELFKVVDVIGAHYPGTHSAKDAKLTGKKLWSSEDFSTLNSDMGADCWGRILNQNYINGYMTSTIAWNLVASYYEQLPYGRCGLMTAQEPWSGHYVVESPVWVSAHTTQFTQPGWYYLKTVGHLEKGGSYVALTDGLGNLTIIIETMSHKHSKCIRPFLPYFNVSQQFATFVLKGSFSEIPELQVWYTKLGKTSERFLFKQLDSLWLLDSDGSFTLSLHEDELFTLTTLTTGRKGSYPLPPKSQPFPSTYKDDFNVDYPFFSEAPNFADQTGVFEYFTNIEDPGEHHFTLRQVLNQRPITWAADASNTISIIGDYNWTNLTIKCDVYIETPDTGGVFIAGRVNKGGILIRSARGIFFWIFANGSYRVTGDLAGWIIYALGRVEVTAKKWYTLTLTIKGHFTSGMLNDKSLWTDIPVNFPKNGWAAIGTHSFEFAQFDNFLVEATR
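Fluorescence readout: HMU-β-gal cleavage by mutant GALC (0.1 mM final, citrate/phosphate pH 5.2 with 1 mg/mL taurocholate), stopped with carbonate/bicarbonate plus Triton X-100. Cells: murine Twitcher 145M-Twi expressing human G270D GALC; qHTS for activators.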
NLuc sat counter = counter-screen for PMP22 expression modulators: NanoLuc inhibition, saturating substrate; shares compounds with PMP22 txn; Secreted NLuc enzyme (filtered S16 cell medium), Nano-Glo luminescence; Potency, µM (top dose mostly 57.5 µM), without a hit: top-dose activity change, negative = inhibition, actives largely listed as inhibitors; 690 compounds, 4% hits; note: potency is the fitted concentration of half-maximal effect; % is set by controls: 0 for no effect and ±100 for the full control effect
NLuc Km ctr = counter-screen for PMP22 expression modulators: NanoLuc inhibition at Km. 690 compounds, 5% hits. shares compounds with PMP22 txn. Potency, µM (top dose mostly 57.5 µM), for the others: at the highest dose activity change, negative = inhibition, most hits filed as inhibitors. AID 1508639. secreted NLuc enzyme, coelenterazine luminescence, Km conditions; note: potency is the fitted concentration of half-maximal effect; % is set by controls: 0 for no effect and ±100 for the full control effect
FLuc ctr PMP22 = inhibits firefly luciferase, PMP22 counter-screen. shares compounds with PMP22 txn. purified P. pyralis FLuc, luminescence, 10 min. Potency, µM (series often up to 57.5 µM), inactives show at the top dose activity, negative = inhibition, usual class: inhibitors. 690 tested, under 10 active. AID 1508640; note: % of control where 0% means no effect
S16 viab conf = confirmation of cytotoxicity in S16 Pmp22-F2sN Schwann cells (luciferase reporters placed in the Pmp22 gene); shares compounds with PMP22 txn; S16 Schwann cells viability, CellTiter-Glo ATP luminescence, 24 h; Potency, µM (series often up to 57.5 µM), inactives show at the top dose activity change, negative = viability loss, most hits filed as cytotoxic; 690 compounds, 7% hits; AID 1508641; note: potency is the fitted concentration of half-maximal effect; % is set by controls: 0 for no effect and ±100 for the full control effect
PMP22 txn cnf = confirmation of modulators of PMP22 gene transcription in S16 cells | shares compounds with PMP22 txn | S16 Schwann cells Pmp22-F2sN, dual luciferase, 24 h | Potency, µM (series often up to 57.5 µM), for inactives: at the top dose activity change, negative = inhibition, usual class: inhibitors | 690 compounds, 22% hits | AID 1508646; active = clear falling dose curves in both reporters; inconclusive = both reporters move, but less clearly or upward; inactive = either reporter flat; the % is the FLuc reporter signal; note: potency is the fitted concentration of half-maximal effect
PMP22 HiBiT cnf = rat PMP22 protein level modulation, confirmatory; shares compounds with PMP22 txn; S16 Schwann cells Pmp22-HiBiT, luminescence, 48 h; Potency, µM (titrated, usually from 27.9 µM), for the others: at the top dose activity change, negative = inhibition, actives largely listed as inhibitors; 95 tested, under 10 active; AID 1508647
Active calls of the source: *. Unless noted, calls come from the whole dose curve; as a rule, active = well fitted curve in the direction sought with a large enough effect; inconclusive = small, poorly fitted or top-dose-only effect, or another doubt; inactive = no such curve, though single readings can be large; an effect the other way counts as inactive or inconclusive.

Screening CCc1ccc(NC(=O)Cn2c(=O)n(-c3ccc(OC)cc3)c(=O)c3ccc(C(=O)NCc4ccc(C)cc4)cc32)cc1 returned PMP22 txn 13µM*, pS6 MEF inh inconclusive, S16 viability -8%, GALC G270D up inactive, NLuc sat counter -2%, NLuc Km ctr 6%, FLuc ctr PMP22 -1%, S16 viab conf inconclusive, PMP22 txn cnf 12µM* and PMP22 HiBiT cnf inconclusive.
Screening Cc1ccc(-n2c(SCc3nc(-c4ccc(Cl)cc4)no3)nnc2-c2ccncc2)cc1 returned PMP22 txn 13µM*, pS6 MEF inh -20%, S16 viability inconclusive, GALC G270D up inactive, NLuc sat counter -18%, NLuc Km ctr inconclusive, FLuc ctr PMP22 -3%, S16 viab conf -7% and PMP22 txn cnf inconclusive.
For COc1ccc(OC)c(NC(=O)c2nc(SCc3ccc(F)cc3)ncc2Cl)c1 the results were PMP22 txn -45%, pS6 MEF inh 1%, S16 viability 2% and GALC G270D up inactive.
For CCCS(=O)(=O)c1nc(S(=O)(=O)c2ccc(C)cc2)c(NCc2ccccc2)s1 the results were PMP22 txn -8%, pS6 MEF inh 1%, S16 viability -4% and GALC G270D up inactive.
For CCOc1ccc(NC(=O)CSc2oc(-c3ccc(F)cc3)nc2S(=O)(=O)c2ccc(C)cc2)cc1 the results were PMP22 txn 12µM*, pS6 MEF inh 2.9µM*, S16 viability 2%, GALC G270D up inactive, NLuc sat counter -2%, NLuc Km ctr 0%, FLuc ctr PMP22 2%, S16 viab conf inconclusive, PMP22 txn cnf 15µM* and PMP22 HiBiT cnf 25%.
Screening Cc1ccccc1C(=O)Nc1ccc2oc(-c3ccc(Cl)c(Cl)c3)nc2c1 returned pS6 MEF inh 1%.
For Cc1ccc2nc3c(c(Nc4ccc(C)c(C)c4)c2c1)CCC3 the results were PMP22 txn 19µM*, pS6 MEF inh -10%, S16 viability inconclusive, GALC G270D up inactive, NLuc sat counter -13%, NLuc Km ctr -15%, FLuc ctr PMP22 -6%, S16 viab conf 6% and PMP22 txn cnf inconclusive.
Screening CC(=O)N1CCc2c(sc(NC(=O)CSc3ccccc3)c2-c2nc3ccccc3s2)C1 returned PMP22 txn 4µM*, pS6 MEF inh -19%, S16 viability inconclusive, GALC G270D up inactive, NLuc sat counter inconclusive, NLuc Km ctr inconclusive, FLuc ctr PMP22 -4%, S16 viab conf inconclusive, PMP22 txn cnf 13µM* and PMP22 HiBiT cnf inconclusive.
Screening CCc1ccc(N2C(=O)CSC23C(=O)N(Cc2cccc(OC)c2)c2ccccc23)cc1 (stereo not given) returned PMP22 txn 13µM*, pS6 MEF inh -6%, S16 viability inconclusive, GALC G270D up inactive, NLuc sat counter -7%, NLuc Km ctr 6%, FLuc ctr PMP22 -6%, S16 viab conf -13% and PMP22 txn cnf -47%.
CCCCCS(=O)(=O)c1oc(-c2cccs2)nc1S(=O)(=O)c1ccc(C)cc1 was read as PMP22 txn 13µM*, pS6 MEF inh 4%, S16 viability inconclusive, GALC G270D up inactive, NLuc sat counter -9%, NLuc Km ctr 2%, FLuc ctr PMP22 -2%, S16 viab conf inconclusive, PMP22 txn cnf 17µM* and PMP22 HiBiT cnf 36%.
Screening Cc1cccc(N2CCN(C(=O)C3CCCN(S(=O)(=O)c4ccc5c(c4)oc(=O)n5C)C3)CC2)c1C (stereo not given) returned PMP22 txn 11µM*, pS6 MEF inh -5%, S16 viability -20%, GALC G270D up inactive, NLuc sat counter -13%, NLuc Km ctr -2%, FLuc ctr PMP22 -6%, S16 viab conf -24%, PMP22 txn cnf inconclusive and PMP22 HiBiT cnf inconclusive.
`CCc1nc2cccnc2n1-c1ccc(CC(=O)Nc2cccc(C)c2C)cc1` gave PMP22 txn inconclusive, pS6 MEF inh -6%, S16 viability -2% and GALC G270D up inactive.
For Cc1cccc(N2CCN(C(=O)Cn3nc(C)c4sc5ccccc5c4c3=O)CC2)c1C the results were PMP22 txn inconclusive, pS6 MEF inh -1%, S16 viability -8% and GALC G270D up inactive.
For COc1cc(C2C(C(=O)OC(C)C)=C(C)N=C3SCCC(=O)N32)ccc1OCc1ccccc1 (stereo not given) the results were PMP22 txn 20µM*, pS6 MEF inh 2%, S16 viability -15%, GALC G270D up inactive, NLuc sat counter -5%, NLuc Km ctr 7%, FLuc ctr PMP22 -8%, S16 viab conf inconclusive and PMP22 txn cnf -25%.
Screening CCN(CC)c1cc(C)c2cc(NC(=O)/C=C/c3ccccc3Cl)ccc2n1 returned PMP22 txn 12µM*, pS6 MEF inh inconclusive, S16 viability inconclusive, GALC G270D up inactive, NLuc sat counter inconclusive, NLuc Km ctr -17%, FLuc ctr PMP22 -24%, S16 viab conf inconclusive and PMP22 txn cnf inconclusive.
NC(CS)C(=O)O (stereo not given) was read as GALC G270D up inactive.
Screening O=C(Cn1cc(C(=O)c2ccco2)c2ccccc21)Nc1ccccc1C(F)(F)F returned PMP22 txn 12µM*, pS6 MEF inh -19%, S16 viability -13%, GALC G270D up inactive, NLuc sat counter -4%, NLuc Km ctr 3%, FLuc ctr PMP22 5%, S16 viab conf 16% and PMP22 txn cnf 3%.
COc1ccc(CNC(=O)c2nc(SCc3ccc(C)cc3)ncc2Cl)cc1 was read as PMP22 txn inconclusive, pS6 MEF inh -2%, S16 viability -2% and GALC G270D up inactive.
